In PubChem BioAssay (EPA / NIEHS):
Inconclusive results are not listed. The source made the active and inactive calls. The calls were made as follows, unless noted: active = hit-call score of the fitted dose curve at least 0.9, where 1 is the maximum; inactive = score below 0.9.

How the values were obtained:
[1] = read-out: Transforming Growth Factor (TGFB1), TGFB1 (gene 7040); assay: LTEA_HepaRG_TGFB1: Life Technologies and Expression Analysis (LTEA) Assay for Transforming Growth Factor (TGFB1) Transporter using HepaRG (AID 2283533); conditions: mRNA level, 48 h; actives raise or lower the signal
Outline: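 Expression change of TGFB1 in human HepaRG cells is measured after a 48 h chemical exposure, up to 100 uM in 0.5% DMSO vehicle. Curves are fitted in both directions relative to the DMSO baseline.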

TIMP1, TIMP1 (gene 7076) = assay: LTEA_HepaRG_TIMP1: Life Technologies and Expression Analysis (LTEA) Assay for TIMP1 using HepaRG (AID 2283534); conditions: mRNA level, 48 h; actives raise or lower the signal
Outline: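 We dosed human liver HepaRG cultures for 48 hours with up to 100 uM test chemical and measured TIMP1 expression by qRT-PCR. Activity in either direction is fitted relative to the 0.5% DMSO vehicle.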

[2] = read-out: Tumor necrosis factor receptor 1 (TNFRSF1A), TNFRSF1A (gene 7132); assay: LTEA_HepaRG_TNFRSF1A: Life Technologies and Expression Analysis (LTEA) Assay for Tumor necrosis factor receptor 1 (TNFRSF1A) using HepaRG (AID 2283535); conditions: mRNA level, 48 h; actives raise or lower the signal
Outline: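 Expression of TNFRSF1A in human HepaRG liver cells was measured by qRT-PCR 48 h after chemical dosing (maximum 100 uM). Bidirectional curve fitting used 0.5% DMSO as baseline.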

[3] = read-out: Thyroid Hormone Responsive (THRSP), THRSP (gene 7069); assay: LTEA_HepaRG_THRSP: Life Technologies and Expression Analysis (LTEA) Assay for Thyroid Hormone Responsive (THRSP) using HepaRG (AID 2283536); conditions: mRNA level, 48 h; actives raise or lower the signal
Outline: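 mRNA induction or loss relative to 0.5% DMSO vehicle was fitted bidirectionally across an eight-point curve whose highest exposure was 100 uM. Human HepaRG liver cells received chemicals in duplicate over 48 h before RNA extraction.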

[4] = read-out: UDP glucuronosyltransferase (UGT1A1), UGT1A1 (gene 54658); assay: LTEA_HepaRG_UGT1A1: Life Technologies and Expression Analysis (LTEA) Assay for UDP glucuronosyltransferase (UGT1A1) using HepaRG (AID 2283538); conditions: mRNA level, 48 h; actives raise or lower the signal
Outline: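 Differentiated human HepaRG cells in serum-free induction medium were exposed in duplicate for 48 h to eight half-log concentrations up to 100 uM in 0.5% DMSO. UGT1A1 mRNA was quantified by TaqMan qRT-PCR, normalized to ACTB, GAPDH and POLR2A, and fitted bidirectionally against DMSO.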

[5] = read-out: UDP glucuronosyltransferase (UGT1A6), UGT1A6 (gene 54578); assay: LTEA_HepaRG_UGT1A6: Life Technologies and Expression Analysis (LTEA) Assay for UDP glucuronosyltransferase (UGT1A6) using HepaRG (AID 2283539); conditions: mRNA level, 48 h; actives raise or lower the signal
Outline: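 Endpoint is UGT1A6 transcript induction or loss in a human liver cell line, quantified by TaqMan qRT-PCR 48 h after dosing. Concentrations ran from 100 uM downward in half-log steps in 0.5% DMSO; activity was fitted in both directions versus vehicle.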

[6] = read-out: X-box binding protein 1 (XBP1), XBP1 (gene 7494); assay: LTEA_HepaRG_XBP1: Life Technologies and Expression Analysis (LTEA) Assay for X-box binding protein 1 (XBP1) using HepaRG (AID 2283540); conditions: mRNA level, 48 h; actives raise or lower the signal
Outline: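 Human HepaRG monolayers receive test chemical for 48 h across an eight-point half-log series starting at 100 uM. XBP1 mRNA gain or loss is scored against DMSO by qRT-PCR.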

[7] = LTEA_HepaRG_LDH_cytotoxicity: Cytotoxicity Assessment in the Life Technologies and Expression Analysis (LTEA) Assay (AID 2283563; active = hit-call score of the fitted dose curve at least 0.9, where 1 is the maximum;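 as to AC50: LDH activity released into spent culture medium as a marker of cell death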)
Outline: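 Human HepaRG hepatic cells are treated with test chemicals for 48 h at up to 100 uM in 0.5% DMSO. Cytotoxicity is scored from medium LDH against the vehicle control.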

[8] = ATG_XTT_Cytotoxicity: Cytotoxicity Assessment in the Attagene TRANS-FACTORIAL HepG2 Assay (AID 2283584; active = hit-call score of the fitted dose curve at least 0.9, where 1 is the maximum;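 as to AC50: XTT signal for cell number as viability in transfected HepG2 cells; cells exposed to compound for 24 h before reading; active means loss of viability signal versus DMSO baseline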)
Outline: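 Transfect HepG2 with GAL4-UAS reporter units, dose compound, incubate 24 h, then measure viable cell number by XTT. Fit concentration response against DMSO baseline.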

[9] = read-out: Cellular tumor antigen p53 (Homo sapiens) (UniProt P04637); assay: LTEA_HepaRG_TP53: Life Technologies and Expression Analysis (LTEA) Assay for Tumor Protein P53 (TP53) using HepaRG (AID 2283537); conditions: mRNA level, 48 h; actives raise or lower the signal
Outline: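 TP53 transcript measured by qRT-PCR, normalized to three housekeeping genes, after 48 h treatment of human HepaRG cultures with chemicals from 100 uM downward in half-log steps (0.5% DMSO vehicle, serum-free induction medium). Up- or down-regulation fitted against DMSO.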

Measured: AC50

Sequence of Cellular tumor antigen p53 (Homo sapiens) (P04637 whole entry, looked up): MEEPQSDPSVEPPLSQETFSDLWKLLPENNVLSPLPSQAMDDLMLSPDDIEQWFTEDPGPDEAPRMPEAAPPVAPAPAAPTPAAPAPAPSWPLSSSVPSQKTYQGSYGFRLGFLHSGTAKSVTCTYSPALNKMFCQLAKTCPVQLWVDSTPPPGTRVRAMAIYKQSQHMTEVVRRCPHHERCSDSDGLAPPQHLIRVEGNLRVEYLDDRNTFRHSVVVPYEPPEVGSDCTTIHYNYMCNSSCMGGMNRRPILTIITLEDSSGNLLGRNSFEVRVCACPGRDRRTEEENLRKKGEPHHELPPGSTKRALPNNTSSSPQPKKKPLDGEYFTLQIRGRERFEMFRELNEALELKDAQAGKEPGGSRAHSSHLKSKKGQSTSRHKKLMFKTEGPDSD

Nc1nc(=S)c2[nH]cnc2[nH]1
active: [3] 9.18 µM | [5] 5.91 µM | [6] 15.7 µM | [7] 32.9 µM
not listed: [9]
inactive: all other assays above

O=C(N[C@@H](c1ccccc1)[C@@H]1CCCCN1)c1cccc(C(F)(F)F)c1Cl
inactive: TIMP1, TIMP1 (gene 7076) | [3] | [6]
active: [1] 82.3 µM | [2] 82.2 µM | [4] 57.7 µM | [5] 69.1 µM | [7] 43 µM

CCCCCCCCCC[N+](C)(C)[O-]
inactive: all assays above

CCc1cc(C2=C(C(=O)O)N(c3ccccc3C(F)(F)F)S(=O)(=O)c3ccccc32)cc2c1OCO2
active: [3] 87 µM | [9] 69.5 µM | [4] 1.73 µM | [5] 74.8 µM | [7] 74.1 µM
inactive: [1] | TIMP1, TIMP1 (gene 7076) | [2]

CCCCCCCCCCCCCCCCO
not listed: [9]
inactive: all other assays above

CC1(C)C(=O)NC(=O)N1CO
not listed: [6]
inactive: all other assays above

CSc1ccc(Oc2ccc(S(N)(=O)=O)cc2CN(C)C)cc1C
active: [7] 81.4 µM
not listed: [8] | [9]
inactive: all other assays above

COC(=O)[C@H]1[C@H]2C[C@@H]3c4[nH]c5cc(OC)ccc5c4CCN3C[C@H]2C[C@@H](OC(=O)c2cc(OC)c(OC)c(OC)c2)[C@@H]1OC
active: [3] 28.3 µM | [4] 66.1 µM | [5] 55.3 µM | [7] 30.3 µM
not listed: [6]
inactive: all other assays above

C=CCCCCCCCCCCCC
not listed: [6]
inactive: all other assays above

Cc1occc(=O)c1O
not listed: [9]
inactive: all other assays above

O=[Si]=O
not listed: [6]
inactive: all other assays above

O=NO
not listed: [8] | [9]
inactive: all other assays above

OCC(CO)n1cnc(-c2ccc(F)cc2)c1-c1ccnc(Oc2ccccc2)n1
active: [4] 24.9 µM
not listed: [6] | [8]
inactive: all other assays above

CC1=C(C)S(=O)(=O)CCS1(=O)=O
active: [3] 80 µM | [9] 50 µM | [5] 0.282 µM
not listed: [6]
inactive: all other assays above

CC(C)(O)c1ccc(CNC(=O)c2cccnc2Oc2ccc(F)cc2)cc1
active: [4] 4.71 µM
not listed: [6] | [8]
inactive: all other assays above

CN(C)C(=O)NC1(c2ccccc2)CCN(CC[C@@]2(c3ccc(F)c(F)c3)CN(C(=O)c3ccccc3)CCO2)CC1
active: [3] 29.7 µM | [7] 73.5 µM
not listed: [6] | [8]
inactive: all other assays above

CC(C)(C)c1ccccc1
not listed: [6]
inactive: all other assays above

Cc1ccc(-c2cc(C(F)(F)F)nn2-c2ccc(S(N)(=O)=O)cc2)cc1
inactive: [3]
active: [1] 84.2 µM | TIMP1, TIMP1 (gene 7076) 88 µM | [2] 93.5 µM | [4] 86.3 µM | [5] 71.6 µM | [6] 50 µM | [7] 74.4 µM | [8] 149 µM

N[C@@H](Cc1c[nH]c2ccccc12)C(=O)O
not listed: [9]
inactive: all other assays above

CC(C)OC(=O)C(C)(C)Oc1ccc(C(=O)c2ccc(Cl)cc2)cc1
active: [4] 3.76 µM | [5] 0.0504 µM
not listed: [6] | [9]
inactive: all other assays above

CC(C)COC(=O)CCCCC(=O)OCC(C)C
not listed: [6] | [9]
inactive: all other assays above

C/C=C/c1ccc(OC)cc1
not listed: [6] | [9]
inactive: all other assays above

CC(=O)OCC(COC(C)=O)OC(C)=O
not listed: [9]
inactive: all other assays above

O=C(Oc1ccccc1)c1cccc(C(=O)Oc2ccccc2)c1
not listed: [6] | [9]
inactive: all other assays above

O=C1CCCCC1
active: [2] 0.0538 µM
not listed: [6] | [9]
inactive: all other assays above

CC(=O)O[C@]1(C(C)=O)CC[C@H]2[C@@H]3C=C(Cl)C4=CC(=O)[C@@H]5C[C@@H]5[C@]4(C)[C@H]3CC[C@@]21C
active: [4] 72.3 µM | [5] 73.3 µM | [7] 53.7 µM
not listed: [6] | [9]
inactive: all other assays above

O=C1NC(=O)C(c2ccccc2)(c2ccccc2)N1
active: [4] 19.3 µM
not listed: [9]
inactive: all other assays above

Cc1cn([C@H]2C=C[C@@H](CO)O2)c(=O)[nH]c1=O
not listed: [2] | [9]
inactive: all other assays above

CCCC(=O)O
not listed: [6] | [8] | [9]
inactive: all other assays above

CCCCCCC(C=O)=Cc1ccccc1
not listed: [6] | [9]
inactive: all other assays above

O=C(O)c1cccnc1
not listed: [6] | [9]
inactive: all other assays above

CC(=O)[C@@]1(O)CC[C@H]2[C@@H]3CCC4=CC(=O)CC[C@]4(C)[C@H]3CC[C@@]21C
active: [3] 50 µM
not listed: [6] | [9]
inactive: all other assays above

CC(=O)OC1CC(C)OC(C)O1 (stereo unspecified)
not listed: [9]
inactive: all other assays above

CC(C)NCC(O)c1ccc(O)c(O)c1 (stereo unspecified)
inactive: [1] | [2] | [5]
active: [3] 0.179 µM | [4] 0.111 µM

CCN(CC)CCOc1ccc(C(=C(Cl)c2ccccc2)c2ccccc2)cc1
active: [1] 42 µM | [4] 80.1 µM | [5] 56.6 µM | [7] 62.5 µM | [8] 28 µM [middle of 5 runs]
inactive: TIMP1, TIMP1 (gene 7076) | [2] | [3] | [6]

NC=O
not listed: [6] | [9]
inactive: all other assays above

CC(C)c1cccc(C(C)C)c1
not listed: [3] | [8] | [9]
inactive: all other assays above

O=C1c2c(O)cccc2Cc2cccc(O)c21
not listed: [1]
inactive: all other assays above

C#CC(O)C(CC)CCCC (stereo unspecified)
not listed: [6] | [8] | [9]
inactive: all other assays above

CC(=O)O
not listed: [6] | [7] | [9]
inactive: all other assays above

C/C=C/C=C/C(=O)O
active: [4] 0.171 µM
not listed: [6] | [9]
inactive: all other assays above

NC1CCCCC1
not listed: [6] | [9]
inactive: all other assays above

CC(COCC(C)OC(=O)c1ccccc1)OC(=O)c1ccccc1 (stereo unspecified)
not listed: [6] | [8] | [9]
inactive: all other assays above

O=C(NS(=O)(=O)/C=C/c1cccs1)c1ccc(F)cc1Br
active: [4] 14 µM
not listed: [6] | [8] | [9]
inactive: all other assays above

CC(=O)CC(c1ccccc1)c1c(O)c2ccccc2oc1=O (stereo unspecified)
active: [3] 34.5 µM
not listed: [6] | [9]
inactive: all other assays above

Cn1cnc2c1c(=O)[nH]c(=O)n2C
not listed: [6] | [9]
inactive: all other assays above

O=Cc1ccccc1C=O
not listed: [9]
inactive: all other assays above
